Assay results from the supplement of paper PMC10127200.
Structures can show the parent of a compound that is named as a salt.

What was measured:
Test in all cases: Euclidean distance of Cell Painting phenotypic profile (signed KS, 77 features) to DMSO centroid (dimensionless distance); 5 or 10 uM (library dependent); higher = stronger phenotypic change vs DMSO (phenoactivity)
Settings in all cases: 48 h
[1] = test system: 786-O
How it was run: (§1)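 Phenoactivity is computed as Euclidean distance to the median vehicle profile. The profiles, drawn from 77 Harmony features scored as signed Kolmogorov-Smirnov statistics versus same-plate vehicle wells, were corrected for plate position, correlation-weighted and replicate-averaged at the top dose. Stained cells were imaged confocally at 20X (9 fields/well) after 48 h with library compounds at 10 or 5 uM, 0.1% DMSO final, in five cancer lines and a healthy fibroblast line.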

[2] = test system: A549
How it was run: as §1

[3] = test system: DU145
How it was run: as §1

[4] = test system: FB
How it was run: as §1

[5] = test system: HEPG2
How it was run: as §1

[6] = test system: OVCAR4
How it was run: as §1

Structure (SMILES)	Euclidean distance [1]	Euclidean distance [2]	Euclidean distance [3]	Euclidean distance [4]	Euclidean distance [5]	Euclidean distance [6]
CCC(=O)O[C@]1(C(=O)SCF)[C@H](C)C[C@H]2[C@@H]3C[C@H](F)C4=CC(=O)C=C[C@]4(C)[C@@]3(F)[C@@H](O)C[C@@]21C [Fluticasone propionate]	1.77	2.26	2.6	1.83	0.813	1.61
CC1(C)S[C@@H]2[C@H](NC(=O)C(c3ccccc3)S(=O)(=O)O)C(=O)N2[C@H]1C(=O)O (stereo not given in full) [Sulbenicillin Sodium]	0.75	0.447	1.14	1.28	0.601	1.09
NCCCCCNCC12CC3CC(CC(C3)C1)C2 [IEM 1754 dihydrobroMide]	0.936	0.504	0.662	0.973	2.44	0.664
Nc1nc(N)c2nc(-c3cccc(O)c3)c(-c3cccc(O)c3)nc2n1	1.06	1.73	1	1.45	2.84	1.02
CC(C)(Oc1ccc(C(=O)c2ccc(Cl)cc2)cc1)C(=O)O [Fenofibric acid]	0.559	1.24	0.978	1.59	0.698	0.976
COc1cc2nc(N3CCCN(C)CC3)nc(NC3CCN(Cc4ccccc4)CC3)c2cc1OC	4.16	3.99	3.51	4.73	4.64	3.6
CC1(C)O[C@@H]2C[C@H]3[C@@H]4C[C@H](F)C5=CC(=O)C=C[C@]5(C)[C@@]4(F)[C@@H](O)C[C@]3(C)[C@]2(C(=O)CO)O1 [Fluocinolone Acetonide]	1.43	1.77	2	2.02	0.86	2.22
Cc1c(Cl)cccc1Nc1ccccc1C(=O)O [Tolfenamic Acid]	1.28	0.83	0.762	0.742	0.5	1.19
O=C(O)c1ccc(-n2nc(-c3ccccc3O)nc2-c2ccccc2O)cc1 [Deferasirox]	2.29	2.01	1.82	2.5	1.64	1.99
O=C(c1ccc(F)cc1)C1CCN(CCn2c(=O)[nH]c3ccccc3c2=O)CC1 [Ketanserin]	1.44	0.68	0.898	0.767	0.883	1.08
CCC(C(=O)O)c1ccc(N2Cc3ccccc3C2=O)cc1 (stereo not given) [Indobufen]	0.947	0.717	1.19	1.01	0.618	1.31
CC1=C(/C=C/C(C)=C/C=C/C(C)=C\C(=O)O)C(C)(C)CCC1 [Isotretinoin]	1.68	1.11	1.24	1.94	1.63	1.46
CN(C)CCCN1c2ccccc2Sc2ccc(Cl)cc21 [Chlorpromazine]	1.47	1.98	1.56	2.21	2.01	1.04
Cc1ccc(CNc2ncnc3ccc(-c4ccc(CO)o4)cc23)o1	1.8	1.95	1.67	1.25	2.04	1.67
c1ccc(-c2[nH]ncc2-c2ccnc3ccccc23)nc1	0.643	0.916	0.92	1.27	1.24	0.931
O=C(O)c1ccc(Nc2ncc3c(n2)-c2ccc(Cl)cc2C(c2c(F)cccc2F)=NC3)cc1	2.83	3.8	2.7	2.34	3.27	3.07
CN[C@@H]1[C@@H](O)[C@@H](O[C@@H]2[C@@H](O)[C@H](O[C@H]3O[C@H](CN)[C@@H](O)[C@H](O)[C@H]3O)[C@@H](N)C[C@H]2NC(=O)[C@@H](O)CN)OC[C@]1(C)O [Isepamicin Sulphate]	1.12	0.946	0.819	1.14	0.94	1.65
C=CC(=O)Nc1cccc(Oc2nc(Nc3ccc(N4CCN(C)CC4)cc3)nc3ccsc23)c1	4.18	3.94	2.73	3.64	3.85	3.57
OC(c1cc(C(F)(F)F)nc2c(C(F)(F)F)cccc12)C1CCCCN1 (stereo not given) [Mefloquine HCl]	2.22	2.49	1.85	2.46	4.9	2.05
C[C@@H](O)[C@H]1C(=O)N2C(C(=O)[O-])=C(SC3Cn4cnc[n+]4C3)[C@H](C)[C@H]12 (stereo not given in full) [Biapenem]	1.35	0.934	1.14	1.22	1.02	0.838
COc1cc(C(=O)NS(=O)(=O)c2ccccc2C)ccc1Cc1cn(C)c2ccc(NC(=O)OC3CCCC3)cc12 [Zafirlukast]	0.974	1.5	1.22	1.21	0.548	1.34
O=C(O)CCNC(=O)c1ccccc1 [Betamipron]	0.807	1.17	1.01	0.869	0.988	1.34
COc1ccc(CN2CCN(C(c3ccc(F)cc3)c3ccc(F)cc3)CC2)c(OC)c1OC [Lomerizine 2HCl]	1.91	1.66	1.02	1.08	1.13	1.72
NCCNc1ccc(NCCN)c2c1C(=O)c1ccncc1C2=O [Pixantrone Maleate]	4.41	3.32	3.46	4.14	4.48	3.49
Cc1cc2c(cc1S(N)(=O)=O)S(=O)(=O)CCC2 [Meticrane]	0.951	0.864	2.26	0.946	1.17	0.99
Nc1ncnc2n[nH]c(Nc3ccc(F)cc3)c12	0.861	2.17	1.25	1.67	0.599	1.4
Cc1cc(NS(=O)(=O)c2ccc(N)cc2)no1 [Sulfamethoxazole]	1.58	0.797	0.847	1.02	0.562	0.86
O=C(c1ccc(C(=O)N2CCC(N3CCCC3)CC2)c(Nc2ccccc2)c1)N1CCC(N2CCCC2)CC1	0.8	1.05	0.703	0.904	0.536	0.678
CO[C@@H]1[C@@H](O[C@@H]2O[C@H](C)[C@@H](O[C@H]3C[C@@](C)(O)[C@@H](O)[C@H](C)O3)[C@H](N(C)C)[C@H]2O)[C@@H](CC=O)C[C@@H](C)[C@@H](O[C@H]2CC[C@H](N(C)C)[C@@H](C)O2)/C=C/C=C/C[C@@H](C)OC(=O)C[C@H]1OC(C)=O [Acetylspiramycin (ASPM)]	0.993	1.5	2.15	1.66	1.45	1.73
O=C(O)COc1nn(Cc2ccccc2)c2ccccc12 [Bendazac]	1.07	0.905	1.13	1.39	0.558	1.32
